# Unmarked numbers belong to inactive results.
# Key:
# Experiment in all cases: log2 ratio of Biotin-Ahx-Ub-VS probe labelling (fragment/DMSO); higher = less target engagement (more negative = stronger competition), active = hit call of the paper (q ≤ 0.05, log2 ratio ≤ -1)
# Conditions in all cases: compound concentration: 200 uM; treatment time: 3 h
# [1] = target: T1, ALG13 (UniProt Q9NP73)
# T1 sequence (whole entry): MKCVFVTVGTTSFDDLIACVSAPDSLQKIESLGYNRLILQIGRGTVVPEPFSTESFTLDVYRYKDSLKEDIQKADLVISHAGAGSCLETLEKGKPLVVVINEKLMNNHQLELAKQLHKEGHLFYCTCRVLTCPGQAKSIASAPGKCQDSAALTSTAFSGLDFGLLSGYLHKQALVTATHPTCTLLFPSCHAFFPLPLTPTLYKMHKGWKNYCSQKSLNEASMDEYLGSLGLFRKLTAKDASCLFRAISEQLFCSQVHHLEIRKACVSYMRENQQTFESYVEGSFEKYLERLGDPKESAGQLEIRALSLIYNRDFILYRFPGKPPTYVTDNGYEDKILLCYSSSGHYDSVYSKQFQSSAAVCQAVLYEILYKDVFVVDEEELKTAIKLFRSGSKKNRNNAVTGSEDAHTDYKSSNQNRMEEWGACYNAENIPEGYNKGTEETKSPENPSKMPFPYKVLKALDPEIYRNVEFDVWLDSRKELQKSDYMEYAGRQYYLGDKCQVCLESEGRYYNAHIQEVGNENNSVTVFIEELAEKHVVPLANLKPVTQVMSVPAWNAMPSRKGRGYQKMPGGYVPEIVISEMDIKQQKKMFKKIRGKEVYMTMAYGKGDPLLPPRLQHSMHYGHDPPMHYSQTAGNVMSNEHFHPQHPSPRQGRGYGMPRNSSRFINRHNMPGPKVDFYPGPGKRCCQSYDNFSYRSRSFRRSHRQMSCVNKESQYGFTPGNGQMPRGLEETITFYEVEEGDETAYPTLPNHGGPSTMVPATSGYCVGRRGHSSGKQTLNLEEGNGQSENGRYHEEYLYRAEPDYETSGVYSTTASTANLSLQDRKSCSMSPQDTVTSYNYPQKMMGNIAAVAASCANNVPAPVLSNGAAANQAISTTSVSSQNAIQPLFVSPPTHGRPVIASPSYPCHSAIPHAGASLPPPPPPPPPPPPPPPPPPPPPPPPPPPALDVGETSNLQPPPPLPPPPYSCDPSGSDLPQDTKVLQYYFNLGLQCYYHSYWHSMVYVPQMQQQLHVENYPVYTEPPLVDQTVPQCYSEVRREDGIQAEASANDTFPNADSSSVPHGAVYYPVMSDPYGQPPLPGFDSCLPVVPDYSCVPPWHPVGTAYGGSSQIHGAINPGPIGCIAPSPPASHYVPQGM
# In short: (§1)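 HEK293T lysate (495 µg per sample, in Tris/CHAPS/IGEPAL buffer with protease inhibitors) was exposed in triplicate for 3 h to fragment at 200 µM or to vehicle, then to Biotin-Ahx-Ub-VS at 0.5 µM final for 1 h. Labelled DUBs were enriched on NeutrAvidin, digested with LysC and trypsin, and analysed by diaPASEF LC-MS/MS. Spectronaut label-free quantities were normalised to the global median, and values are average log2 ratios of fragment over vehicle from an unpaired t-test. Only proteins with ≥2 unique peptides were used.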
# [2] = target: ATXN3 (UniProt P54252)
# In short: as §1
# [3] = target: T2, BAP1 (UniProt Q92560)
# T2 sequence (whole entry): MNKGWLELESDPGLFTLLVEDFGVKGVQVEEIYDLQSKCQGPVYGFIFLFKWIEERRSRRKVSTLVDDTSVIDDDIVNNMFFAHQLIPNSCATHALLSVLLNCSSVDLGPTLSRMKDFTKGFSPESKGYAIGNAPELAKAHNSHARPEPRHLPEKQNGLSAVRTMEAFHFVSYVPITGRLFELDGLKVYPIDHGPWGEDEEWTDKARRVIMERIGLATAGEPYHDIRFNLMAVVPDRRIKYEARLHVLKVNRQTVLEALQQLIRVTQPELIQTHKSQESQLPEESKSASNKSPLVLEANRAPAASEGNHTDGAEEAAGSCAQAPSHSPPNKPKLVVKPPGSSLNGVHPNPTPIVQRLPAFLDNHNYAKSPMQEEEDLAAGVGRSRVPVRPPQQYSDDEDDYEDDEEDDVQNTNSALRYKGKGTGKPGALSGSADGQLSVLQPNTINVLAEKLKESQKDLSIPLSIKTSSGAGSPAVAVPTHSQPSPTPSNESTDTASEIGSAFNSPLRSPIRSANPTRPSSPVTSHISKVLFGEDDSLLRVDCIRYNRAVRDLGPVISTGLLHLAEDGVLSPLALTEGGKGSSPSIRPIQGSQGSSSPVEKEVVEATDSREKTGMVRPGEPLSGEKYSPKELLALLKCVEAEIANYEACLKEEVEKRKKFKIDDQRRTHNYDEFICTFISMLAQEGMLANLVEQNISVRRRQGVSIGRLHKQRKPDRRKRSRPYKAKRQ
# In short: as §1
# [4] = target: EIF3F (UniProt O00303)
# In short: as §1
# [5] = target: EIF3H (UniProt O15372)
# In short: as §1
# [6] = target: T3, FAM105A (UniProt Q9NUU6)
# T3 sequence (whole entry): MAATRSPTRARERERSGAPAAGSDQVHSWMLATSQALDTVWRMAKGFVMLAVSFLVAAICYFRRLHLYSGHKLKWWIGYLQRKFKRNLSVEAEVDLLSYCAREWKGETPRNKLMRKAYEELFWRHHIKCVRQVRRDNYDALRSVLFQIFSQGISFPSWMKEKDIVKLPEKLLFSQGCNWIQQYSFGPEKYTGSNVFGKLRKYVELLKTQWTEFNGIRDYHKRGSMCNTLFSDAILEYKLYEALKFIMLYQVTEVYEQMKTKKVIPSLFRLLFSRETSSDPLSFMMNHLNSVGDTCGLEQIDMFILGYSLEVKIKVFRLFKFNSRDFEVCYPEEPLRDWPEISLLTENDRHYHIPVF
# In short: as §1
# [7] = target: OTUB1 (UniProt Q96FW1)
# In short: as §1
# [8] = target: T4, OTUD4 (UniProt Q01804)
# T4 sequence (whole entry): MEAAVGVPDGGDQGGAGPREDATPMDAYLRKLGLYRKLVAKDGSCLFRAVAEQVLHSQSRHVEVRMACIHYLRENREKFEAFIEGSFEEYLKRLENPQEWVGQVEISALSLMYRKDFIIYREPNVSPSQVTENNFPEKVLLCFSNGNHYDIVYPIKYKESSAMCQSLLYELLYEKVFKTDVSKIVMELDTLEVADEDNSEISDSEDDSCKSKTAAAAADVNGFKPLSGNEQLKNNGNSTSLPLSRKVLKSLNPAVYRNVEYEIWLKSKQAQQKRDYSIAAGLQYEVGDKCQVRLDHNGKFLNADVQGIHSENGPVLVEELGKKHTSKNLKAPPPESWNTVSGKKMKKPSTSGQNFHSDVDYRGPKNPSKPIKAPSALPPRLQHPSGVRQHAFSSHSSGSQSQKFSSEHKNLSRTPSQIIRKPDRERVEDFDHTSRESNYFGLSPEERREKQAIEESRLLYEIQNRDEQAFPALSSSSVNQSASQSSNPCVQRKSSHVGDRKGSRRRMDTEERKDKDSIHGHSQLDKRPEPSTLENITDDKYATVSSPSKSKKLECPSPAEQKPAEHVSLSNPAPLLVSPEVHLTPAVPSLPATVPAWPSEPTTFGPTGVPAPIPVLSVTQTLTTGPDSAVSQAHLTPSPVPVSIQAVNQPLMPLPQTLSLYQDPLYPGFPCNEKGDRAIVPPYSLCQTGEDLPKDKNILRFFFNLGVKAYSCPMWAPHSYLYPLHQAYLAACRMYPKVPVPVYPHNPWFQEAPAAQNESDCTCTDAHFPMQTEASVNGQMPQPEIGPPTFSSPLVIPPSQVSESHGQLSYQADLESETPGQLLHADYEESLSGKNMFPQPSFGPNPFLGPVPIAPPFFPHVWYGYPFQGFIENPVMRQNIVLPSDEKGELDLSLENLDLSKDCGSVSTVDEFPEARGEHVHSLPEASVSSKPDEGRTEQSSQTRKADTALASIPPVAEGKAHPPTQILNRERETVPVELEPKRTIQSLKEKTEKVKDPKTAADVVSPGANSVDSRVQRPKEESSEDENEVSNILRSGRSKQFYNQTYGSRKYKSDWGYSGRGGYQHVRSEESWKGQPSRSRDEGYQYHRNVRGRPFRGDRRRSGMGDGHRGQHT
# In short: as §1
# [9] = target: T5, OTUD5 (UniProt Q96G74)
# T5 sequence (whole entry): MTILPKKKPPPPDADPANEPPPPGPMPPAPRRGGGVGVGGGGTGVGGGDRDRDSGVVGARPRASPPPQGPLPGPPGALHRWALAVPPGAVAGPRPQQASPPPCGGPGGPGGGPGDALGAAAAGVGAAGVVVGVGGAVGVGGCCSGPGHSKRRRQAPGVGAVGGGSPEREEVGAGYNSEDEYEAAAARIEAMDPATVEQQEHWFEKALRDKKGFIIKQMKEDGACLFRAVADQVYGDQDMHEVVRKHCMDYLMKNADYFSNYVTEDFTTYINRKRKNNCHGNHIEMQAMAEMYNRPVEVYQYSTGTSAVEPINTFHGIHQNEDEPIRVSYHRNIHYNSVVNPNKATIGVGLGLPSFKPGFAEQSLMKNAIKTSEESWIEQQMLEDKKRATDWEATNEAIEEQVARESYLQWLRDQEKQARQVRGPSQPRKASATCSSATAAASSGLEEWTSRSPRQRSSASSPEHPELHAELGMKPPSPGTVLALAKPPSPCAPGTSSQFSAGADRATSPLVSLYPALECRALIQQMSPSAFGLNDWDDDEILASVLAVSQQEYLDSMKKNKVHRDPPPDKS
# In short: as §1
# Chain of OTUB1 (Q96FW1 whole entry): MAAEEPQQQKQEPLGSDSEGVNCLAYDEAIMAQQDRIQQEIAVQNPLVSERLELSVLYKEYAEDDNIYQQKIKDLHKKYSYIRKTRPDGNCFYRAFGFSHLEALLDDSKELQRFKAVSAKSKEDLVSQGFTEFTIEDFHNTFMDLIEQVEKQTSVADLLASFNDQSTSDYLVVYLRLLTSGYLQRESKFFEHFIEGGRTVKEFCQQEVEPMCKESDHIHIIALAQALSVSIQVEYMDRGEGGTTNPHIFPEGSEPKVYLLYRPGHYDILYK
# Chain of EIF3F (O00303 whole entry): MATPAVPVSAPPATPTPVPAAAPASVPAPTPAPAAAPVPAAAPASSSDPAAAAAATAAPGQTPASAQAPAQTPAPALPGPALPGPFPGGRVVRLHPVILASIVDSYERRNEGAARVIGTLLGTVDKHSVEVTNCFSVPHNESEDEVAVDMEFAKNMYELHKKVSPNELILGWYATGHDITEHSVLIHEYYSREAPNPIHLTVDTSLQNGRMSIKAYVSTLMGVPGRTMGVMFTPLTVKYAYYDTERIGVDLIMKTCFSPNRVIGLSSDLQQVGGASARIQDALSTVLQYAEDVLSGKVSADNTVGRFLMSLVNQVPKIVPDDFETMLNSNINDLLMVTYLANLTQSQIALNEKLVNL
# Chain of EIF3H (O15372 whole entry): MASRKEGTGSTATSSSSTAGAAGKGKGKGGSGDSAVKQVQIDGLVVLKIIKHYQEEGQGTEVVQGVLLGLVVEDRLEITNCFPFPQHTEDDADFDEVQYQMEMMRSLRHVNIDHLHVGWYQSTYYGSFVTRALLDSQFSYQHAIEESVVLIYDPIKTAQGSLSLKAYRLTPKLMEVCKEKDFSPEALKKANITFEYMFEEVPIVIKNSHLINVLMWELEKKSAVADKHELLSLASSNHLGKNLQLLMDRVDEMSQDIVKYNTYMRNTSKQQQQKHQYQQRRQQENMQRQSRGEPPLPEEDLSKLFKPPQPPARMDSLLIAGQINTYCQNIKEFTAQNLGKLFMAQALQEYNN
# Chain of ATXN3 (P54252 whole entry): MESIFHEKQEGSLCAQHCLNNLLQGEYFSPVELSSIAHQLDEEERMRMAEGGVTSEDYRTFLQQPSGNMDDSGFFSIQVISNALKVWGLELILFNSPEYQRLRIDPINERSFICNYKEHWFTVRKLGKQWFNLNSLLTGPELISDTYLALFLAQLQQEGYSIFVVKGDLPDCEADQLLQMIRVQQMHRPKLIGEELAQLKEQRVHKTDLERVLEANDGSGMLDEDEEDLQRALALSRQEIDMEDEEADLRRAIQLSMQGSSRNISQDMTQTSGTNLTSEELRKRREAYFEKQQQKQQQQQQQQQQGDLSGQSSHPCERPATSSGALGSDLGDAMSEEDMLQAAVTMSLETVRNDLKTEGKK
structure (smiles),measurement,setting,value
CC1CN(c2ccc(NC(=O)CCl)cc2)CC(C)O1 (centres undefined),log2 ratio of Biotin-Ahx-Ub-VS probe labelling,[1],-0.442
same,log2 ratio of Biotin-Ahx-Ub-VS probe labelling,[2],-0.412
same,log2 ratio of Biotin-Ahx-Ub-VS probe labelling,[3],-2.48 (active)
same,log2 ratio of Biotin-Ahx-Ub-VS probe labelling,[4],-0.0748
same,log2 ratio of Biotin-Ahx-Ub-VS probe labelling,[5],0.0832
same,log2 ratio of Biotin-Ahx-Ub-VS probe labelling,[6],0.115
same,log2 ratio of Biotin-Ahx-Ub-VS probe labelling,[7],0.133
same,log2 ratio of Biotin-Ahx-Ub-VS probe labelling,[8],-0.357
same,log2 ratio of Biotin-Ahx-Ub-VS probe labelling,[9],-0.371

# — the supplement of paper PMC11732987, “Enantioselective OTUD7B fragment discovery through chemoproteomics screening and high-throughput optimisation” (Communications Chemistry, 2025)
